The panel holds about 79,000 compounds, 15% with a hit somewhere; the sample as a whole holds those more often. A number with no mark means an inactive call. Activity calls are given as the source filed them. No stated cut-off is given here; in the data, active means growth inhibition above about 70%; inactive means the rest.
Legend:
[1] = NCI Yeast Anticancer Drug Screen. Data for the rad50 strain (AID 155);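 further: 0% = growth of vehicle-only cultures of the same strain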; details: S. cerevisiae rad50 strain growth inhibition, stronger effect = higher value
Outline: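 Inhibition values express reduced yeast growth in compound-treated cultures relative to vehicle-treated controls.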

[2] = NCI Yeast Anticancer Drug Screen. Data for the mec2-1 strain (AID 157); details: S. cerevisiae mec2-1 strain, stronger effect = higher value
Outline: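 Readout is yeast growth inhibition, normalised to vehicle-treated controls, in the mec2-1 strain exposed to compound.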

[3] = NCI Yeast Anticancer Drug Screen. Data for the sgs1 mgt1 strain (AID 161);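 further: 0% = growth of cultures given vehicle only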; details: S. cerevisiae sgs1 mgt1 strain, stronger effect = higher value
Outline: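 Percent growth inhibition was derived by comparing compound-exposed mutant yeast with vehicle-exposed cultures. The strain carries alterations in DNA damage repair.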

[4] = NCI Yeast Anticancer Drug Screen. Data for the cln2 rad14 strain (AID 165);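 further: 0% = growth equal to vehicle treated cultures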; details: S. cerevisiae cln2 rad14 strain, stronger effect = higher value
Outline: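 Relative to vehicle controls, growth inhibition of compound-treated cln2 rad14 yeast was recorded.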

[5] = NCI Yeast Anticancer Drug Screen. Data for the bub3 strain (AID 167); details: S. cerevisiae bub3 mutant strain, stronger effect = higher value
Outline: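 Steps: expose the mutant yeast strain to compound; grow alongside vehicle-treated cultures; measure growth; express inhibition against the vehicle cultures.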

[6] = NCI Yeast Anticancer Drug Screen. Data for the mlh1 rad18 strain (AID 175); details: S. cerevisiae mlh1 rad18 strain growth inhibition, stronger effect = higher value
Outline: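 Test agents were incubated with a yeast strain of defined genotype (DNA damage repair defect). Inhibition of growth was derived by comparison with vehicle-exposed cultures.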

[7] = at 5.0 µM (retest, dose inferred, filed as 0.5)
[8] = at 50.0 µM (retest, dose inferred, filed as 5.0)

SMILES	growth inhibition [1, 7] [%]	growth inhibition [1, 8]	growth inhibition ([1]; at 50.0 µM)	growth inhibition [2, 7] [%]	growth inhibition [2, 8]	growth inhibition ([2]; at 50.0 µM)	growth inhibition [3, 7] [%]	growth inhibition [3, 8]	growth inhibition ([3]; at 50.0 µM)	growth inhibition [4, 7] [%]	growth inhibition [4, 8]	growth inhibition ([4]; at 50.0 µM)	growth inhibition [5, 7] [%]	growth inhibition [5, 8]	growth inhibition ([5]; at 50.0 µM)	growth inhibition [6, 7] [%]	growth inhibition [6, 8]	growth inhibition ([6]; at 50.0 µM)
O=C(CSc1cc[o+]cc1)c1cccc([N+](=O)[O-])c1	0	49%	65.8%	2	87% (active)	81.8% (active)	4	86% (active)	68%	-5	53%	78.5% (active)	4	92% (active)	97.1% (active)	-3	85% (active)	93.5% (active)
CCCCCCCCCCCCN(CCO)CCO	68	95% (active)	74.9% (active)	36	96% (active)	79.3% (active)	63	96% (active)	89.5% (active)	67	92% (active)	73.8% (active)	57	98% (active)	60.6%	41	91% (active)	85.2% (active)
CC(C)(COC(=O)Nc1cccc(Cl)c1)[N+](=O)[O-]	2	15%	88.3% (active)	-3	6%	5.6%	-1	3%	53.3%	-41	-3%	-33.5%	-1	3%	65.7%	-1	6%	82.6% (active)
CN(/N=C/c1ccc(C(=O)O)cc1)C1=NCCCCN1	-2	29%	5.85%	-4	25%	3.4%	-2	45%	-7.95%	3	12%	40.5%	2	28%	3.2%	1	33%	-11.1%
O=C1c2c(Br)sc(Br)c2[C@@H](NC(=O)C(F)(F)F)C1Br (stereo not given in full)	8	99% (active)	89.3% (active)	3	97% (active)	81.2% (active)	19	99% (active)	97% (active)	-1	93% (active)	28.1%	-3	94% (active)	80% (active)	17	99% (active)	91.8% (active)
CN(C)c1ccc(C2(c3ccc(N(C)C)cc3)OC(=O)c3ccccc32)cc1	2	-6%	26.6%	1	-6%	14.2%	1	-3%	14.5%	-5	-26%	16.9%	60	61%	82.6% (active)	-9	-40%	38.9%
NNc1cccc(C(F)(F)F)c1	19	90% (active)	83.7% (active)	-41	54%	79.5% (active)	-16	28%	88.5% (active)	13	55%	50.1%	-1	97% (active)	88% (active)	34	93% (active)	83.5% (active)
CCOC(=O)C1=C(C)NC(=O)NC1c1coc2cc(C)cc(C)c2c1=O (stereo not given)	-1	10%	12.4%	-2	15%	-5%	3	14%	-2.5%	20	5%	52.2%	14	-4%	-15.8%	0	1%	-7.1%
CCCCOC(=O)C(C)OC(=O)NNc1ccccc1 (stereo not given)	10	51%	48.2%	0	12%	36%	1	39%	36%	7	34%	36.7%	9	88% (active)	99% (active)	6	87% (active)	67%
CCOC(CC)C(O)(c1ccc(N(C)C)cc1)c1ccc(N(C)C)cc1 (stereo not given)	-2	94% (active)	98.3% (active)	-1	69%	98.2% (active)	0	95% (active)	98.6% (active)	-3	63%	97.5% (active)	4	88% (active)	98.7% (active)	1	98% (active)	98.2% (active)

Source: PubChem BioAssay (NCI)
